# According to PubChem BioAssay AID687001 (Broad Institute, 2013):
# Measured potencies and affinities stand elsewhere. Calls of active or inactive are those of the source.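 How the source made its calls: active means signal-lowering compounds whose fitted half-maximal concentration is at or below twice the top tested dose in every run; inconclusive means runs disagree, flat 30 to 70% inhibition, or poor curve fit; inactive means the rest.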
# Target: Protein S100-A4 (Homo sapiens) (UniProt P26447)
# Sequence (P26447 whole entry, looked up): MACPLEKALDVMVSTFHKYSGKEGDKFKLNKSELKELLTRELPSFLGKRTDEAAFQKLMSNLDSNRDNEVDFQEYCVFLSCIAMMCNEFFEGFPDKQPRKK
# Assay: human S100A4 peptide interaction inhibition curves – biochemical, fluorescence polarization, cherry-picked hits, dose response (AID 687001)
row,Compound,outcome
1,CO[C@H]1CN(C)C(=O)c2ccc(NC(=O)NC(C)C)cc2OC[C@@H](C)N(C(=O)NC(C)C)C[C@H]1C,inactive
2,CSc1cccc(NS(=O)(=O)c2ccc(-c3coc(C)n3)cc2)c1,inactive
3,Cc1ccc(C(=O)NC2CC(=O)N(c3ccc4c(c3)OCCO4)C2)cc1[N+](=O)[O-] (configuration not stated),inactive
4,C[C@H]1CN([C@@H](C)CO)C(=O)c2cc(NC(=O)NC3CCCCC3)ccc2O[C@@H]1CN(C)C(=O)Nc1ccccc1,inactive
5,Cc1cccc(S(=O)(=O)N2C[C@@H]3[C@H](c4ccccc42)[C@H](CO)N3CC2CCOCC2)c1,inactive
6,O=C(Nc1ccccc1F)N[C@H]1CC[C@H](CCNC(=O)C2CCCCC2)O[C@H]1CO,inactive
7,C[C@@H]1CCCCO[C@H](CN(C)S(=O)(=O)c2ccc(Cl)cc2)[C@@H](C)CN([C@@H](C)CO)C(=O)c2cc(NS(=O)(=O)c3ccc(F)cc3)ccc2O1,inactive
8,CC=Cc1ccc2n(c1=O)C[C@@H]1[C@@H](CO)[C@H](C(=O)NCc3ccc4c(c3)OCO4)[C@H]2N1C(C)=O (mixture of isomers),inactive
9,NC(=O)c1cc(S(=O)(=O)Nc2cccc(Cl)c2)cs1,inactive
10,C#CCNCCS(=O)(=O)N(Cc1ccc(Br)cc1)[C@@H](CC(C)C)C(=O)O,inactive
11,CN1c2ccc(C#Cc3cccnc3)cc2[C@@H]2[C@@H](CCN2S(=O)(=O)c2ccccc2F)[C@@H]1CO,inactive
12,CN(C(=O)CCc1cn(C)c2ccccc12)c1ccc(Oc2cccnc2)cc1,inactive
13,CC1CCCCC1NC(=O)CSc1nnc(-c2ccco2)n1N (configuration not stated),inactive
14,Cc1cc(C(=O)Nc2ccncc2)c2ccccc2n1,inactive
15,CCc1noc(C)c1C(=O)Nc1nc(-c2ccc(OC)cc2OC)cs1,inactive
16,COc1ccc(NC(=O)Nc2ccc3c(c2)C(=O)N([C@H](C)CO)C[C@H](C)[C@H](CN(C)Cc2ccc(C(F)(F)F)cc2)OCCCC[C@H](C)O3)cc1,inactive
17,C[C@@H]1CN([C@@H](C)CO)C(=O)c2cccc(NS(=O)(=O)c3ccc(F)cc3)c2O[C@H]1CN(C)C(=O)NC1CCCCC1,inactive
18,Nc1[nH]c(C(=O)c2ccccc2)c(-c2ccccc2C(F)(F)F)c1C(=O)NCc1cccc2ccccc12,inactive
19,C[C@@H]1CN([C@H](C)CO)C(=O)Cc2cc(NC(=O)Nc3ccc(C(F)(F)F)cc3)ccc2O[C@H]1CN(C)Cc1ccc2c(c1)OCO2,inactive
20,O=C(NCCN1CCOCC1)c1ccc(/C=C2\Sc3ccccc3N(Cc3ccccc3F)C2=O)cc1,inactive
21,C[C@@H]1CN([C@@H](C)CO)C(=O)c2cc(C#Cc3ccccc3)cnc2O[C@H]1CN(C)C(=O)c1ccccc1F,inactive

row,Compound,outcome
1,COc1ccc(NC(=O)N(C)C[C@@H]2OCCCC[C@@H](C)Oc3ccc(NS(=O)(=O)c4ccc(Cl)cc4)cc3C(=O)N([C@H](C)CO)C[C@@H]2C)cc1,inactive
2,CCn1c(SCC(=O)O)nnc1-c1ccc2[nH]c(C)c(C)c2c1,inactive
3,CCOc1ccccc1N,inactive
4,O=C(NCCc1ccncc1)Nc1ccc(F)cc1,inactive
5,CO[C@@H]1CN(C)C(=O)c2cc(NS(=O)(=O)CC(F)(F)F)ccc2OC[C@@H](C)N(C)C[C@H]1C,inactive
6,COCCCN1CC(=O)N2C(c3ccccc3)c3[nH]c4ccccc4c3C[C@H]2C1=O (some centres not stated),inactive
7,CO[C@@H]1CN(C)C(=O)c2ccc(NC(C)=O)cc2OC[C@H](C)N(Cc2cc(F)ccc2F)C[C@@H]1C,inactive
8,Cc1cc(F)ccc1S(=O)(=O)N1CCCOC1CNC(=O)C(=O)NCc1ccc2c(c1)OCO2 (configuration not stated),inactive
9,CC1(C(=O)Nc2cnc3ccccc3c2)CCN1Cc1cc2ccccc2o1 (configuration not stated),inactive
10,Nc1c(C(=O)Nc2ccc3c(c2)OCCO3)nnn1Cc1ccc(F)cc1,inactive
11,Cc1ccc(S(=O)(=O)Nc2ccc3c(c2)C(=O)N([C@H](C)CO)C[C@@H](C)[C@H](CN(C)S(C)(=O)=O)OCCCC[C@@H](C)O3)cc1,inactive
12,CCNC(=O)NC(=O)CSc1cccc(C(F)(F)F)c1,inactive
13,Cc1cc(OCC(=O)NCCc2c[nH]c3ccccc23)c2c(C)cc(=O)oc2c1,inactive
14,CC(=O)N1CCCCN2[C@@H](CO)[C@H](c3ccc(-c4cccc(C(=O)N(C)C)c4)cc3)[C@@H]2C1,inactive
15,CC1Cc2ccccc2N1NC(=O)c1ccc(Cl)c(S(N)(=O)=O)c1 (configuration not stated),inactive
16,O=C(Nc1nnc(S(=O)(=O)N2CCN(c3ccc(F)cc3)CC2)s1)c1ccccc1,inactive
17,COc1cccc(-c2ccc([C@H]3[C@H](CO)N4CCCCN(CC5CC5)C[C@@H]34)cc2)c1,inactive
18,C[C@@H]1CN([C@@H](C)CO)C(=O)CCCn2cc(nn2)CO[C@H]1CN(C)S(=O)(=O)c1ccc(Oc2ccccc2)cc1,inactive
19,C[C@H]1CN([C@@H](C)CO)C(=O)c2cc(C#CC3CCCCC3)cnc2O[C@H]1CN(C)Cc1cncnc1,inactive
20,Cc1cccc(Nc2c3c(nc4ccccc24)CCC3)c1,inactive
21,CCCCNS(=O)(=O)c1ccc2nc(-c3cccnc3)cc(C(=O)NC(C)CC)c2c1 (configuration not stated),inactive

row,Compound,outcome
1,N/C(=N\OC(=O)CCn1cccc(C(F)(F)F)c1=O)c1ccc(OC(F)(F)F)cc1,inactive
2,Cc1cc(=O)oc2c(C)c(OCC(=O)N3CCN(C(=O)C4COc5ccccc5O4)CC3)ccc12 (configuration not stated),inactive
3,COc1ccc(S(=O)(=O)NCC2CCCN(Cc3cccc(C(C)=O)c3)C2)cc1 (configuration not stated),inactive
4,COCC(=O)N1[C@@H](C#N)[C@H](c2ccc(-c3cccc(F)c3)cc2)[C@@H]1CO,inactive
5,CCCCCN(C(=O)CCC(=O)OCC(=O)Nc1cccc(SC)c1)c1c(N)n(CCCC)c(=O)[nH]c1=O,inactive
6,Cc1ccc(CNS(=O)(=O)c2ccc(C)s2)cc1,inactive
7,CCOc1ccc(NC(=O)CSc2nccn(-c3ccc4c(c3)OCCO4)c2=O)cc1,inactive
8,Cc1ccc(C(=O)N2CCN(c3ccc4c(c3)C3CC4CCN3C(=O)OCc3ccccc3)CC2)cc1 (configuration not stated),inactive
9,O=C(Nc1cc(Cl)ccc1O)C1CC(c2c(F)cccc2Cl)=NO1 (configuration not stated),inactive
10,CCc1nc2c(OCc3ccccc3OC)cccn2c1N(C)C(=O)C(C)C,inactive
11,O=C(Nc1ccccc1F)N1CC(=O)N2[C@H](CO)[C@@H](c3ccc(-c4ccccc4)cc3)[C@H]2C1,inactive
12,CCn1cc(CNC(=O)C2CCC(=O)N(CCc3cccc(F)c3)C2)cn1 (configuration not stated),inactive
13,CCCCn1c(N)c(N(CC)C(=O)CSCc2ccc(C)cc2)c(=O)[nH]c1=O,inactive
14,COc1ccccc1CN1[C@H](CO)[C@H]2c3ccccc3N(C(=O)c3cccnc3)C[C@H]21,inactive
15,COc1ccccc1NC(=O)N1CCCCN2[C@H](C1)[C@@H](c1ccc(C#CC3CC3)cc1)[C@@H]2CO,inactive
16,CCCC(=O)Nc1ccc2c(c1)OC[C@@H](C)N(Cc1ccc(-c3ccccn3)cc1)C[C@H](C)[C@H](OC)CN(C)C2=O,inactive
17,C[C@H]1CN([C@@H](C)CO)C(=O)Cc2cc(NC(=O)CCC(F)(F)F)ccc2O[C@@H]1CN(C)C,inactive
18,CCCC(=O)Nc1ccc2c(c1)OC[C@H](C)NC[C@H](C)[C@H](OC)CN(C)C2=O,inactive
19,O=C(O)c1ccccc1SCCS(=O)(=O)c1ccc(Cl)cc1Cl,inactive
20,CCCN1CCCCC(NC(=O)c2c(F)cccc2F)C1=O (configuration not stated),inactive
21,COc1ccc(CN(C)C[C@H]2OCCCC[C@@H](C)Oc3ccc(NC(=O)Nc4ccc5c(c4)OCO5)cc3C(=O)N([C@H](C)CO)C[C@H]2C)cc1,inactive

row,Compound,outcome
1,O=C(C[C@@H]1CC[C@@H]2[C@H](COC[C@@H](O)CN2C(=O)c2ccc3c(c2)OCO3)O1)NCCN1CCCC1,inactive
2,O=C(NCCC1CCCCN1S(=O)(=O)c1cccs1)C(=O)Nc1ccc(F)cc1 (configuration not stated),inactive
3,CO[C@H]1CN(C)C(=O)c2cc(NC(=O)Nc3ccc4c(c3)OCO4)ccc2OC[C@@H](C)NC[C@@H]1C,inactive
4,Cc1noc(C)c1NC(=O)N(C)C[C@H]1Oc2c(NC(=O)CCCCCC(=O)Nc3ccccc3N)cccc2C(=O)N([C@@H](C)CO)C[C@H]1C,inactive
5,COc1ccc(S(=O)(=O)Nc2ccc3c(c2)CC(=O)N([C@H](C)CO)C[C@H](C)[C@@H](CN(C)CC2CC2)O3)cc1,inactive
6,CCC1(CC)NC(=O)N(CC(=O)Nc2ccc(C)cc2C)C1=O,inactive
7,C[C@H](CO)N1C[C@H](C)[C@H](CN(C)C)Oc2ccc(NS(=O)(=O)c3ccccc3)cc2CC1=O,inactive
8,CCOC(=O)c1cc(C)sc1/N=C/C1C(=O)CCCC1=O,inactive
9,C[C@H]1CCCCO[C@H](CN(C)C(=O)c2ccccc2)[C@@H](C)CN([C@@H](C)CO)C(=O)c2cc(NC(=O)NC3CCCCC3)ccc2O1,inactive
10,O=C(C[C@H]1C[C@@H]2c3cc(NC(=O)c4cccnc4)ccc3O[C@@H]2[C@H](CO)O1)NCc1ccncc1,inactive
11,Cc1ccc(C(=O)COC(=O)C2CC3CCCC(C2)C3=O)cc1[N+](=O)[O-] (configuration not stated),inactive
12,COc1ccc(OCC(=O)N2CCCC2=O)c([N+](=O)[O-])c1,inactive
13,Cn1nc(C(F)(F)F)c(-c2ccc(Br)cc2)c1NC(=O)C1CCC1C(=O)O (configuration not stated),inactive
14,CCCn1cnc2c(oc3ccccc32)c1=O,inactive
15,CCC(=O)N1CC(=O)N2[C@H](CO)[C@H](c3ccc(C#CC4CCCC4)cc3)[C@H]2C1,inactive
16,O=C(NCCS(=O)(=O)NCCCc1ccccc1)c1ccccc1,inactive
17,CC(C)NC(=O)Nc1ccc2c(c1)C(=O)N([C@@H](C)CO)C[C@H](C)[C@H](CN(C)C(=O)c1ccncc1)OCCCC[C@H](C)O2,inactive
18,CC(C)Cc1cc(C(=O)NCCCN2CCOCC2)no1,inactive
19,C[C@@H]1CN([C@@H](C)CO)S(=O)(=O)c2ccc(-c3cccc(C#N)c3)cc2O[C@@H]1CN(C)C(=O)c1ccc(F)cc1,inactive
